Assay outcomes as filed in PubChem BioAssay.
Sampled rows, rich in hits. Any-hit rate of the full collection: about 7.3%.
FMDV inh – antivirals against foot and mouth disease virus | FMDV antiviral cell-based qHTS | Potency, µM (highest dose often 57.9 µM), for the others: at the highest dose activity change, negative = inhibition, actives largely listed as inhibitors | 410,000 compounds, 1.2% hits; calls by dose curve; tested in HEK293T cells; also: read-out not given here; potency is read from the fitted curve at half-maximal effect; nearly all actives have a fitted effect of over 45% in size
HCMV inh – inhibitors of human cytomegalovirus | HFF cells, HCMV-luciferase reporter, 72 h; hits give low values | activity change, negative = inhibition, % at 57.5 µM | 410,000 compounds, 4.5% hits; in the data active = activity change below about -60%; inconclusive = no clear call, values can overlap the other calls; inactive = above about -39%
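Two-dose cell screen: HFF monolayers treated with compounds and infected with luciferase-expressing HCMV at 1 PFU/cell, 72 h at 37C, then lysed for luciferase measurement.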
VACV Venus inh – vaccinia inhibition (Venus reporter) | 330,000 compounds, 0.46% hits | Vaccinia virus Venus reporter expression, fluorescence | Potency, µM (series often up to 36.5 µM), without a hit: at the top dose activity change, negative = inhibition, usual class: inhibitors; calls by dose curve; tested in A549 cells; also: potency is read from the fitted curve at half-maximal effect; nearly all actives have a fitted effect of over 30% in size
HCV inh – HCV inhibition; Huh7.5.1 HCVcc-Cre infection, luciferase reporter, 44 h; 340,000 compounds, 3.4% hits; AID 651820; Potency, µM (titrated, usually from 41.8 µM), without a hit: at the highest dose activity change, negative = inhibition, usual class: inhibitors; active = well fitted inhibition curve with a large enough effect; inconclusive = small, poorly fitted or top-dose-only effect, or another doubt; inactive = no such curve, though single readings can be large or run the other way; also: potency is read from the fitted curve at half-maximal effect
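Infectious HCVcc-Cre (~0.5 moi) was added to cells just after compound, with cells seeded 4 h earlier at 1,000 per well. Luciferase activity after 44 h culture reported infection; substrate was incubated 15 min at room temperature before reading.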
Vaccinia mCherry – inhibitors of vaccinia virus infection (mCherry reporter signal) | Vaccinia virus mCherry reporter infection, fluorescence | Potency, µM (titrated, usually from 36.5 µM), for inactives: at the top dose activity change, negative = inhibition, most hits filed as inhibitors | 310,000 compounds, 0.63% hits | AID 720579; calls by dose curve; tested in A549 cells; also: potency is read from the fitted curve at half-maximal effect; nearly all actives have a fitted effect of over 35% in size
The depositor's hits bear a star; i = inactive; ? = inconclusive; . = no result shown; ! = not active in a repeat; [ ] = remark or other dose. % is scaled to controls: 0 for no effect and ±100 for the full control effect.

SMILES	FMDV inh	HCMV inh	VACV Venus inh	HCV inh	Vaccinia mCherry
COc1ccc(Cl)cc1C(=O)Nc1nc2ccccc2[nH]1	11µM*	1	-20%	-13%	i
COc1cccc(CN(C)CC(=O)Nc2cccc(S(=O)(=O)N(C)c3ccccc3)c2)c1OC	?	-14	-14%	?	-25%
COC(=O)c1[nH]c2ccc(C)cc2c1NC(=O)CN1CCN(c2ccccc2)CC1	?	-65*	?	?	?
COc1ccccc1N1CC(C(=O)Nc2ccc(S(=O)(=O)N3CCCC3)cc2)CC1=O (configuration not stated)	-9%	-13	3%	-1%	i
COc1ccc(N(CC(=O)NC2CC3CCC2C3)S(=O)(=O)c2ccc(C)c([N+](=O)[O-])c2)cc1 (configuration not stated)	-6%	-27	3%	2.8µM*	?
CSc1ccc(C(=O)c2[nH]c(=O)[nH]c2C)cc1	2%	-2	-7%	6.3µM*!	-10%
C[C@H]1[C@@H](NS(=O)(=O)c2cc(Cl)cc(Cl)c2)CC[C@@]23CCCN2C(=O)CCC[C@@H]13	.	-5	.	.	.
CCN(CC)CCN1CCN(c2cncc(-c3ccc4ccccc4c3)n2)CC1	-22%	-21	-9%	.	9%
CCOC(=O)c1ccc(-c2ccc3c(=O)c4ccccc4n(C)c3c2)cc1F	9%	-69*	?	52%	i
Cc1cc(C)cc(NC(=O)NCc2c(-n3cccc3)sc3c2CCCC3)c1	-7%	4	-1%	.	-11%
COc1ccc(CN([C@H](CO)CC(C)C)S(=O)(=O)N(Cc2ccccc2)[C@H](CO)CC(C)C)cc1	?	-89*	13µM*	?	?
Cc1ccc(-c2cc(-c3ccccc3O)nc(N/N=C/c3cccnc3)n2)cc1	.	?	5%	0.56µM*	-14%
COc1ccc(C(=O)C2CCN(CC(=O)NCc3ccccc3)CC2)cc1	?	8	-17%	?	-26%
CN(C)CCCNC(=S)NCC(c1ccc(Cl)cc1Cl)c1c[nH]c2ccccc12 (configuration not stated)	-23%	?	?	11µM*	?
Cc1ccc(NC(=O)c2ccc(NS(=O)(=O)c3cccc4cccnc34)cc2)cc1	15%	.	-27%	10µM*	?
Cc1ccc(OCC(=O)Nc2cccc(-c3nc4ccccc4s3)c2)cc1	21%	64	-5%	.	-1%
CCCCCCCCN1C(=O)[C@@H](CC(=O)NCC2CCCCC2)C[C@@]2(C(=O)OC)C1=C[C@H](C1CCCC1)O[C@@H]2C	.	9	.	.	.
COc1ccc(-c2cc(=O)oc3cc(OC(=O)C4CCCCC4)c(Cl)cc23)cc1	-23%	-91*	.	-3%	.
COc1ccccc1CN1CCC(n2cc(C(=O)N3CCCCC3)nn2)CC1	-11%	.	-11%	.	-15%
COc1ccccc1C(=O)Nc1nc(-c2ccc3c(c2)OCCO3)cs1	-2%	-63*	-4%	6%	-6%
Cc1ccc(C)c(-c2csc(-c3c(N)c(C(=O)c4ccc5c(c4)OCO5)n4ccccc34)n2)c1	-13%	21	-14%[7.34 µM]	.	-14%[7.34 µM]
COc1ccc(C(=O)C(Cc2ccccc2)N(C)C)cc1 (configuration not stated)	38%	-5	.	-3%	.
Cc1ccnc(NC(=O)C2CCN(S(=O)(=O)c3ccc4c(c3)CC(C)N4C(=O)C3CCC3)CC2)c1 (configuration not stated)	?	?	-30%	?	-2%
COc1ccccc1CCNC(=O)c1ccc(NC(=O)CC2SC(N3CCCC3)=NC2=O)cc1 (configuration not stated)	-17%	-20	-5%	0%	-15%
CCC(C)N(CCNC(=O)c1ccc2c(c1)NC(=O)c1ccccc1S2)C1CCCCC1 (configuration not stated)	-19%	0	-17%	22µM*	-14%
SMILES	FMDV inh	HCMV inh	VACV Venus inh	HCV inh	Vaccinia mCherry
Cc1ccc(Cn2ncc(Cl)c(Cl)c2=O)cc1	40µM*	-10	?	11µM*	-22%
Cc1ccc[n+](C(C)C(=O)c2ccc(Cl)cc2)c1 (configuration not stated)	-4%	-5	.	10%	.
COc1ccc(-n2nc([N+](=O)[O-])c(=NCCc3ccc(C)cc3)n2O)cc1	-19%	0	-11%	0%	-19%
COc1ccc(/C=C(/C#N)C(=O)Nc2cccc([N+](=O)[O-])c2)cc1C(=O)O	-17%	-102*	-4%	?	i
NC(=O)c1ccsc1NC(=O)c1ccc(S(=O)(=O)N2CCCc3ccccc32)cc1	35µM*	-71*	?	11µM*	-9%
COc1ccc(NC(=O)c2ccc(-c3nn(C)c(=O)c4ccccc34)cc2)cc1C(N)=O	-13%	-28	.	1%	.
O=C1Nc2ccccc2NC(c2cccc(Br)c2)=C1N(C(=O)C(=O)c1cccs1)c1ccccc1	.	-88*	.	.	.
CC1CCN(c2nnc(-c3cccs3)c3ccccc23)CC1	0%	-66*	.	?	.
CN(C)c1ccc(C(=O)/C=C/c2ccccc2)cc1	9%	-7	?	-10%	-22%
COc1ccc(-n2c(/C=C3\C(=O)Nc4ccccc43)nc3ccccc3c2=O)cc1	?	-64*	-12%	-6%	i
COc1cc(OC)c(/C=C2\C(=O)Nc3ccccc32)c(OC)c1	28µM*	-33	?	?	?
C/C(=N\Nc1cc(C)nc(-c2ccccc2O)n1)c1ccccc1	-6%	?	-18%	?	?
Cn1nc(C2CC2)cc1NC(=O)C1(C)CCN1C(=O)c1ccccc1CCc1ccccc1 (configuration not stated)	?	31	-2%	.	-11%
COc1ccc([C@@H]2[C@@H](C(=O)N3CCOCC3)CC(=O)N2C(=O)CCc2ccccc2)cc1	.	-7	.	.	.
CC(C)CC1NC(=O)c2cccnc2-n2c1nc1ccccc1c2=O (configuration not stated)	-18%	-6	-25%	.	i
Cc1c(C(O)CN2CCN(Cc3ccc4c(c3)OCO4)CC2)c2ccccc2n1C (configuration not stated)	-14%	-28	-5%	18µM*	-21%
Cc1ccc(S(=O)(=O)N2C[C@H]3C(=O)C[C@@H](c4ccccc4)N(S(=O)(=O)c4ccc(Br)cc4)[C@H]3C[C@H]2c2ccccc2)cc1	-14%	3	-3%	.	15%
CC1CN(S(=O)(=O)c2ccc(NC(=O)c3cc(-c4ccccc4O)n[nH]3)cc2)CC(C)O1 (configuration not stated)	?	-98*	.	8.9µM*	.
CCCNC(=O)c1c[nH]c2ccc(S(=O)(=O)N(C)c3ccc(OCC)cc3)cc2c1=O	?	?	-26%	22µM*	.
COc1ccc(/C=C/C(=O)c2c(O)ccc3c(C)cc(=O)oc23)cc1	-25%	-78*	.	?	.
Cc1cc(NC(=O)C2CCC2)n(-c2ccccn2)n1	6%	36	-16%	10µM*	i
CC(=O)Nc1nc(-c2ccc3c(c2)CCO3)cs1	15%	-76*	.	4%	.
CCOc1ccccc1Nc1cc(C)c2cccc(C)c2n1	-15%	37	-13%	7.9µM*	-11%
Clc1cccc(-c2nc(-c3ccccn3)no2)c1	?	-8	-17%	-25%	-19%
Cn1c(SCc2cccc([N+](=O)[O-])c2)nc2ccccc2c1=O	20µM*	?	?	-25%	?
COC(=O)[C@]1(Sc2ccc(OC)cc2)CC(=O)N[C@@H]1c1ccc(OC(C)C)c(OC)c1	.	-9	.	.	.
